In PubChem BioAssay (NCATS):
Inconclusive results are not listed. The source made the active and inactive calls. Unless noted, the call rests on the fitted dose curve; in most records, active means well fitted curve in the direction sought with a large enough effect; inconclusive means small, poorly fitted or top-dose-only effect, or another doubt; inactive means no such curve, though single readings can be large; an effect the other way counts as inactive or inconclusive.

Assays:
[1] = qHTS for differential inhibitors of proliferation of Plasmodium falciparum line GB4 (AID 1816); details: Potency: Plasmodium falciparum GB4 proliferation inhibition;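 further: parasite growth measured after 72 h incubation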; further: potency means the concentration at half of the fitted maximal effect
[2] = qHTS for differential inhibitors of proliferation of Plasmodium falciparum line 3D7 (AID 1876); further: potency means the concentration at half of the fitted maximal effect
[3] = qHTS for differential inhibitors of proliferation of Plasmodium falciparum line D10 (AID 1877);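 further: parasites grown with compound for 72 h before DNA staining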; further: potency means the concentration at half of the fitted maximal effect
[4] = qHTS for differential inhibitors of proliferation of Plasmodium falciparum line Dd2 (AID 1882); details: Potency: Plasmodium falciparum Dd2 proliferation inhibition; further: nearly all actives have a fitted effect of over 65% in size; further: potency means the concentration at half of the fitted maximal effect
How it was run: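 SYBR Green DNA fluorescence (ex 485, em 535 nm) after overnight lysis quantifies parasite growth; compound exposure lasted 72 h at 37 C on infected red cells at 2.5% hematocrit, 0.3% parasitemia (final). Artemisinin 0.29 uM and vehicle wells define normalization.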

[5] = qHTS for differential inhibitors of proliferation of Plasmodium falciparum line HB3 (AID 1886); details: Potency: Plasmodium falciparum HB3 proliferation inhibition;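 further: parasites grown with compound for 72 h before SYBR Green readout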; further: potency means the concentration at half of the fitted maximal effect
[6] = biological target: Ferritin light chain (Equus caballus) (UniProt P02791); experiment: qHTS Validation Assay for Identification of Novel General Anesthetics (AID 2323); further: series mostly up to about 77 µM
Chain of Ferritin light chain (Equus caballus) (P02791 2-175 limits assumed): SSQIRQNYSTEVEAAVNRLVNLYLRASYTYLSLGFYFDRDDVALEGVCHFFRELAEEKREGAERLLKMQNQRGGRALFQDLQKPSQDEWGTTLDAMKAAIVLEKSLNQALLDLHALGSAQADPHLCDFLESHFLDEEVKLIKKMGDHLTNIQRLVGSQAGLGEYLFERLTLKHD
How it was run: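 Fluorescence at 535 nm (excitation 380 nm) reported loss of 1-AMA binding to horse-spleen apoferritin (10 uM) in PBS with 50% saturated 1-aminoanthracene, after 10 min room-temperature incubation with compound; values from Hill fits of normalized response.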

[7] = biological target: ATP-dependent DNA helicase Q1 (Homo sapiens) (UniProt P46063); experiment: qHTS Validation Assay for Inhibitors of RecQ-Like Dna Helicase 1 (RECQ1) (AID 2353)
Chain of ATP-dependent DNA helicase Q1 (Homo sapiens) (P46063 whole entry, looked up): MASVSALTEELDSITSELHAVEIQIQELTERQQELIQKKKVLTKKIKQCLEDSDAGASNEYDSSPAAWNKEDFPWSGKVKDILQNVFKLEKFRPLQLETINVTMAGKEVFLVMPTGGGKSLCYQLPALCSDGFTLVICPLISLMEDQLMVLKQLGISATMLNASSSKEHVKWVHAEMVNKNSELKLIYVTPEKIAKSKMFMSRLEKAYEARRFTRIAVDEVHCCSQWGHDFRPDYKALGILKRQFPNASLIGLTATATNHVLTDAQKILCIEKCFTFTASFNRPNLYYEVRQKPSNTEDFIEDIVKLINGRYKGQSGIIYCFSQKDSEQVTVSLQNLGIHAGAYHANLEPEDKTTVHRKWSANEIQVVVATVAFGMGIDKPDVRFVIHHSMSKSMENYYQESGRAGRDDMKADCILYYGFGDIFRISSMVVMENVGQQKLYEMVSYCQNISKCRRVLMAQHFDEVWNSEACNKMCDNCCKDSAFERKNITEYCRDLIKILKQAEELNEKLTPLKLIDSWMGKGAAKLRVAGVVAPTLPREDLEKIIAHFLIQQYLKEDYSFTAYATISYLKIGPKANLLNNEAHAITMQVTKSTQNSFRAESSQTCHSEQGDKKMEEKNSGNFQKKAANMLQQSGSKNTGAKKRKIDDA
How it was run: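 RECQ1T1 50 nM; forked duplex (20 bp + 30-nt ss tails) 200 nM, ATP 2 mM final; pH 8.0, 2 mM MgCl2, 2.5 ug/ml poly(dI-dC); 15 min compound preincubation; discontinuous kinetic read over 2 h at RT.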

[8] = biological target: RecQ-like DNA helicase BLM (Homo sapiens) (UniProt P54132); experiment: qHTS Validation Assay for Inhibitors of Bloom's syndrome helicase (BLM) (AID 2364)
Chain of RecQ-like DNA helicase BLM (Homo sapiens) (P54132 whole entry, looked up): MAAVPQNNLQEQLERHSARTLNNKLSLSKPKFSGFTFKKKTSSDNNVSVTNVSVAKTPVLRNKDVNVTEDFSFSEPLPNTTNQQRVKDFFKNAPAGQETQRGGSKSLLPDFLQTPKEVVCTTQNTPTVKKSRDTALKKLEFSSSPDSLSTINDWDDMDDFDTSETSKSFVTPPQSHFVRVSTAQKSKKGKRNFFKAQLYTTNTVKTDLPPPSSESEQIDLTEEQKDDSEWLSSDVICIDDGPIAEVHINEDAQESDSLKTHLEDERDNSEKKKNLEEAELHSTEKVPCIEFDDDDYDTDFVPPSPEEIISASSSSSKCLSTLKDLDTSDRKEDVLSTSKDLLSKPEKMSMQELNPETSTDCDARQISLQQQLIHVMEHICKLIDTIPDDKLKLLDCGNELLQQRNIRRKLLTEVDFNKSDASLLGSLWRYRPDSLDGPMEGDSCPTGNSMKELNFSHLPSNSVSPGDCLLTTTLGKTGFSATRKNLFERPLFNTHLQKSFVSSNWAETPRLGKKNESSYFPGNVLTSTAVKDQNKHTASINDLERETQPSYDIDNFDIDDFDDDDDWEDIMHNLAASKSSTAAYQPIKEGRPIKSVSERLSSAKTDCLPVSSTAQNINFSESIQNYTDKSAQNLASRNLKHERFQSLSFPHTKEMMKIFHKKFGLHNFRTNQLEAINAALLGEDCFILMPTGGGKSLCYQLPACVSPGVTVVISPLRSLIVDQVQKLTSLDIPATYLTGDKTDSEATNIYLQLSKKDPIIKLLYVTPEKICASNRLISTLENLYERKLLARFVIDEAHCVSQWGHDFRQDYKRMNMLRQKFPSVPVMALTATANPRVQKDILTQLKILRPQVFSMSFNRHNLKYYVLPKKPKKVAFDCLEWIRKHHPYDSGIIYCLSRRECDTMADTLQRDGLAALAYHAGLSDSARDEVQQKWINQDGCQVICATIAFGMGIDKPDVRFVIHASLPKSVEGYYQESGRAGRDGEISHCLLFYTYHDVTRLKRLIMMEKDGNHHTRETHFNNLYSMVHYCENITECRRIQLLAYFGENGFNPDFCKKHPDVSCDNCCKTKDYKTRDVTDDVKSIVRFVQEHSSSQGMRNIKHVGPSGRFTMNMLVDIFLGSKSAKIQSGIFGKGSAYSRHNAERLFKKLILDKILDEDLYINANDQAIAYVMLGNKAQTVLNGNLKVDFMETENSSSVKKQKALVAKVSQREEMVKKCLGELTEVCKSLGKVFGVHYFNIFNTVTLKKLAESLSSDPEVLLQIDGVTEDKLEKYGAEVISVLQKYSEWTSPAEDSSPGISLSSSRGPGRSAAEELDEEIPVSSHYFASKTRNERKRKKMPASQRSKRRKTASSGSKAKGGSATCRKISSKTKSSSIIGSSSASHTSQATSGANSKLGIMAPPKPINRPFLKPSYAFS
How it was run: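 50 nM BLM preincubated 15 min at room temperature with compound in pH 8.0 Tris buffer containing 2.5 ug/ml poly(dI-dC); started with 200 nM TAMRA/BHQ-2 forked duplex and 2 mM ATP (final). Unwinding read as TAMRA fluorescence increase, two reads 2 h apart.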

[9] = qHTS for differential inhibitors of proliferation of Plasmodium falciparum line W2 (AID 1883); details: Potency: Plasmodium falciparum W2 proliferation inhibition;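 further: parasites grown with compound for 72 h before lysis and staining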; further: potency means the concentration at half of the fitted maximal effect
[10] = qHTS Assay for Modulators of Human Peripheral Myelin Protein 22 (PMP22) Expression/Activity (AID 1967; active means well fitted curve in the direction sought with a large enough effect in the signal ratio; the % refers to the signal ratio)
How it was run: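 Luminescence ratio of Pmp22 promoter-driven green luciferase to EF-alpha-driven red luciferase, in engineered mouse MSC80 Schwann cells, served as read-out. Compounds were incubated 24h; untreated cells defined 0% Activity; curves were classified by r2, magnitude and activity.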

Measured: Potency

C[C@]12CCC(=O)C=C1CC[C@@H]1[C@@H]2[C@@H](O)C[C@@]2(C)[C@H]1CC[C@]2(O)C(=O)COC(=O)CCC(=O)O
not listed: [9] | [10]
inactive: all other assays above

CC(C)N(CCC(=O)c1ccc2ccccc2c1)Cc1ccccc1
inactive: [2] | [3] | [4] | [5] | [7]

O=[N+]([O-])c1ccc(-c2nc(-c3ccc(F)cc3)c(-c3ccncc3)[nH]2)cc1
active: [1] 3.98 µM | [2] 3.55 µM | [3] 5.01 µM | [4] 6.31 µM | [9] 3.98 µM | [5] 4.47 µM
inactive: [6]

COc1ccccc1N1CCN(CCN2C(=O)CC3(CCCC3)CC2=O)CC1
not listed: [9]
inactive: all other assays above

C[N+](C)(C)CCO
not listed: [8]
inactive: all other assays above

Brc1ccc([C@H]2CN3CCSC3=N2)cc1
inactive: [3] | [10] | [7]
active: [1] 12.6 µM | [9] 7.94 µM

NC(N)=NCCCCN=C(N)N
not listed: [5]
inactive: all other assays above

COc1cccc2c1[C@@H]1CN(CCCCn3c(=O)[nH]c4c(sc5ncc(-c6ccccc6)nc54)c3=O)C[C@@H]1CO2
inactive: [4] | [7] | [8]

Cn1cnc2c(NCc3ccccc3)nc(NCCO)nc21
inactive: [4] | [6] | [7] | [8]

CN(C)c1cc2c(Nc3ccc4c(cnn4Cc4ccccc4)c3)ncnc2cn1
inactive: [6] | [7]
active: [1] 3.16 µM | [2] 3.55 µM | [3] 10 µM | [4] 11.2 µM | [9] 3.55 µM | [5] 4.47 µM

O=C1NC(c2cccc([N+](=O)[O-])c2)=CCN1c1ccccc1O
not listed: [6] | [9]
inactive: all other assays above
